Assay outcomes: PubChem, Center for Chemical Genomics, University of Michigan
Dicer processing – inhibitors of Dicer pre-microRNA processing, primary screen, biochemical, cat-ELCCA, chemiluminescence; Endoribonuclease Dicer (Homo sapiens), Q9UPY3; cat-ELCCA pre-miR-21 Dicer processing; active compounds read high; z-score at 25 µM; 6% of 47,000 active; AID 1347074, 2019; in the data active = z-score above about 3, passing the limit was not always enough;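 note: plate controls were vehicle for no effect and no enzyme for full effect; higher signal means more uncleaved substrate so more Dicer inhibition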
Target sequence (Q9UPY3 whole entry, looked up): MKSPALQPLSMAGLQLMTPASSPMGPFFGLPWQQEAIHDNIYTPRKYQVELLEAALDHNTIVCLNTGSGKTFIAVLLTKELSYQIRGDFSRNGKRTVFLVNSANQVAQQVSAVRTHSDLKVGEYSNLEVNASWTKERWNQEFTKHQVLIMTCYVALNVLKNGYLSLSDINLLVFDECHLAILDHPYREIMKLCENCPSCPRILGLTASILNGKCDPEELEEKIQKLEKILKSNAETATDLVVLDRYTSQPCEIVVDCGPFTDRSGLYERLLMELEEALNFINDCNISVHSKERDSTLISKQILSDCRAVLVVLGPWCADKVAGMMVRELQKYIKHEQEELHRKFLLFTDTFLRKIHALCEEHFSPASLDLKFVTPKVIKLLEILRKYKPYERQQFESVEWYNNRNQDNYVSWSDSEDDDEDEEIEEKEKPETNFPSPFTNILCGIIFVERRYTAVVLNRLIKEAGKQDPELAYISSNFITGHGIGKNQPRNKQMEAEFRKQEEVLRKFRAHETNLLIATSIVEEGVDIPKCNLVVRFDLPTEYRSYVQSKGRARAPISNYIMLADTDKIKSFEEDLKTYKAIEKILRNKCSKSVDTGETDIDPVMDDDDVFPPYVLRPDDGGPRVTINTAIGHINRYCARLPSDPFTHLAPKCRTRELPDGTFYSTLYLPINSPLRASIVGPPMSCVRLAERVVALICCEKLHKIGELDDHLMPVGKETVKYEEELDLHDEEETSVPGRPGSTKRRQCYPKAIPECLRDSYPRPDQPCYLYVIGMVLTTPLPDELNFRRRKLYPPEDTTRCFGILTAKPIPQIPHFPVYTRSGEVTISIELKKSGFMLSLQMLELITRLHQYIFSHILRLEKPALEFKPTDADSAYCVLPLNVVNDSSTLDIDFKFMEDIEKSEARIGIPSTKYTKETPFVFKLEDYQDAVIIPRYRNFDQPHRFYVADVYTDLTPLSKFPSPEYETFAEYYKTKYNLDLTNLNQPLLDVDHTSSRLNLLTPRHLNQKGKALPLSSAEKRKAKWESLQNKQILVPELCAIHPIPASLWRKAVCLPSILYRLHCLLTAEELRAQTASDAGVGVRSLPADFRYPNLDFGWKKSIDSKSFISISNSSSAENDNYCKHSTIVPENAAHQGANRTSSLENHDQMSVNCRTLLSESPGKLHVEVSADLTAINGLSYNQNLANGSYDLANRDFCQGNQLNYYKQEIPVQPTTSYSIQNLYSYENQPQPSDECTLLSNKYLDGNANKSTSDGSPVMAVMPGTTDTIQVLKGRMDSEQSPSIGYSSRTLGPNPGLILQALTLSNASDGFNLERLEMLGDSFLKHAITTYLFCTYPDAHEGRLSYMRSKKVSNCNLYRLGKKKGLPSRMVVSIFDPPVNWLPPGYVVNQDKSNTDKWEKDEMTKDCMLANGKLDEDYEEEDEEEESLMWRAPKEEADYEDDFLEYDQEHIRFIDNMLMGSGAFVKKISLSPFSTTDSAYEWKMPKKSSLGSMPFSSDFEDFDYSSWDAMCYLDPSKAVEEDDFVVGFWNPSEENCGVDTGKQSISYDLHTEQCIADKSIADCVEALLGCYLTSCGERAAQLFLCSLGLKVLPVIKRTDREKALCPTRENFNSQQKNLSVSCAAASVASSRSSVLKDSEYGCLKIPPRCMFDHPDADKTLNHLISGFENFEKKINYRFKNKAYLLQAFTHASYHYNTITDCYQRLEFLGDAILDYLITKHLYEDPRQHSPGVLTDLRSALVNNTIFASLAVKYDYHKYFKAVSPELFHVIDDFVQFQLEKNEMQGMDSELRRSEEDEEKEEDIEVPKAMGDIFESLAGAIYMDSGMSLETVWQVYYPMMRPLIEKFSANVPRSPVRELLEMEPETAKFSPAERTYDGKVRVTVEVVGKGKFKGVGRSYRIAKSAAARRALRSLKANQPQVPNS
Starred values were filed as active, the others as inactive. The full list was thinned out, with hits kept by preference.

SMILES	Dicer processing
Cc1ccc(CN2C(=O)c3oc4ccc(Br)cc4c(=O)c3C2c2cccc(O)c2)cc1 (configuration not stated)	-0.35
CCCOC(=O)c1sc2nc(C)c(C)c(C)c2c1N	0.99
COC(=O)c1sccc1N(C)S(C)(=O)=O	-1.51
Cc1cc(C)c(C2=NON3N(C(=O)c4ccc(S(=O)(=O)N(C)C)cc4)c4ccccc4N23)c(C)c1	1.01
CCOc1ccc(C2C(C(=O)OC)=C(C)NC3=C2C(=O)c2ccccc23)cc1OCC (configuration not stated)	-0.83
Cc1ccc(C(C)C)c(OCCCN2C(=O)C(=O)c3cccc(C)c32)c1	0.44
CCOCCOC(=O)C1=C(C)NC2=C(C(=O)CC(c3ccccc3)C2)C1c1cccc(F)c1 (configuration not stated)	1.17
N/C(=N\NC(=O)c1cccnc1)c1ccccn1	-4.79
COc1ccc(N=C(NO)c2ccccc2)cc1Cl	3.11*
CC(C)(CO)NC(=S)Nc1ccc(F)cc1	1.12
Cn1c(SCC(=O)Nc2ccccc2)nnc1SCC(=O)Nc1ccccc1	-0.03
COC(=O)c1ccc(Oc2nc(N(C)C)nc(N(C)C)n2)cc1	-0.06
CCC12CC3CC(NC(C)=O)(C1)CC(C(=O)O)(C3)C2 (configuration not stated)	0.44
Cc1ccnc(NC(=O)C(=O)NC(=O)c2c(F)cccc2Cl)c1	0.3
O=C1NC(c2cccc(Br)c2)Nc2ccccc21 (configuration not stated)	2.1
O=C1c2cc(S(=O)(=O)NCc3ccccc3)ccc2-c2ccc(S(=O)(=O)NCc3ccccc3)cc21	0.66
Cc1ccc2oc3c(c(=O)c2c1)C(c1ccc(O)cc1)N(c1nc(C)c(C)s1)C3=O (configuration not stated)	-0.16
CCOC(Cc1nnc(SCC(=O)c2ccc(Cl)cc2Cl)n1C)OCC	0
Cc1cccc(NC(=O)c2ccc(Cl)cc2)n1	3.08*
c1cc(CN2CCN(Cc3ccncc3)CC2)ccn1	11
Cc1c(C)c(C)c(CSCC(=O)NN)c(C)c1C	-0.98
Nc1c(C(=O)Nc2ccc(F)cc2)sc2nc3c(cc12)CCCC3	0.23
Cc1ccc(-n2cc(-c3ccc(Cl)cc3)[nH]c2=S)cc1	-1.04
O=C1NC(=S)N/C1=C/c1cccs1	4.08*
NNC(=O)Cn1nnc(-c2ccccc2C(F)(F)F)n1	0.88
SMILES	Dicer processing
O=C(CSc1nc2ccccc2nc1N1CCOCC1)N1CCN(C2CCCCC2)CC1	1.99
CCOC(=O)c1cc(C#N)c2ccccn2c1=O	0.84
C=CCN1C(=O)C(O)(CC(=O)c2ccccc2OC)c2ccccc21 (configuration not stated)	1.06
CSc1nn(-c2ccccc2)cc1/C(N)=N/OC(=O)Nc1cccc(Cl)c1	-0.04
Cc1nn(-c2ccccc2)c(C)c1C(=O)O	8.41*
CN1CCN(C(=O)c2cc3n(n2)C(C(F)(F)F)CC(c2ccccc2)N3)CC1 (configuration not stated)	3.18*
Cn1c(C(=O)N/N=C/c2ccccc2Cl)cnc1SCc1ccc(Cl)cc1	0.03
N/C(=N\NS(=O)(=O)c1ccccc1C(F)(F)F)c1ccccn1	0.57
Clc1ccc(Oc2ncnc3c2nnn3Cc2ccccc2)cc1	-1.01
Cc1ccc(S(=O)(=O)NCCC2=CCCCC2)cc1	1.24
O=C(Nc1cccc2cccnc12)C(Cl)(Cl)Cl	-0.2
CC(C)COC(=O)C(C)Oc1ccc2c(=O)c(Oc3ccccc3Cl)coc2c1 (configuration not stated)	0.24
CCOC(=O)C1=C(C)Nc2ncnn2C1c1ccc(OC)c(OC)c1 (configuration not stated)	0.01
O=C(CSc1nnc(NC2=NS(=O)(=O)c3ccccc32)s1)N1CCOCC1	0.26
S=C(NCCc1ccccc1)N/N=C/c1c(-c2ccc(Cl)cc2)[nH]c2ccccc12	3.73*
CCOC(=O)c1cc2c(ccc3ccccc32)o1	14.5
FC(F)(F)c1cc(NC(=S)NC2(Cc3ccccc3)CC2)cc(C(F)(F)F)c1	0.62
O=C(c1nc2nc(-c3ccc(Cl)cc3)cc(C(F)(F)F)n2n1)N1CCOCC1	2.81
CCOc1ccc2nc(C)cc(Nc3ccc(N(C)C)cc3)c2c1	4.53*
COc1ccccc1N1C(=O)CC(N2CCN(c3ccc(F)cc3)CC2)C1=O (configuration not stated)	0.32
CCOC(=O)c1c(SC)nc2c(C(F)(F)F)cccc2c1Oc1ccc(OC)cc1	8.73
COCCOC(=O)c1c(C)oc2ccc(NS(=O)(=O)c3cc(OC)ccc3OC)cc12	0
Cc1ccc(N=C(C#N)C2=C(O)c3ccccc3C2=O)cc1C	0.71
COc1ccc(C2C3=C(CC(C)(C)CC3=O)Nc3cc4c(cc32)OCO4)cc1 (configuration not stated)	6.19*
CN(C)/C=C/C(=O)c1ccc(C#N)s1	2.92
SMILES	Dicer processing
CC1=C(C(=O)Nc2cccc(F)c2)C(c2ccsc2)C2=C(CC(C)(C)CC2=O)N1 (configuration not stated)	3.74*
CCCc1c(OCc2ccccc2)ccc(C(C)=O)c1O	-1.04
CC1(C(=O)O)C2C=CC3(CN(c4ccccc4)C(=O)C31)O2 (configuration not stated)	5.33*
Clc1ccc(CSc2nsc(SCc3ccc(Cl)cc3)n2)cc1	0
COc1ccc(-c2noc(CSc3nc(N)c(-c4ccccc4)c(=O)[nH]3)n2)cc1	3.91*
COc1ccc(C2N3CC4(C)CN2CC(C)(C3)C4)cc1OC (configuration not stated)	1.8
